Experimental data from ChEMBL document CHEMBL3988442, “University of Dundee, Small-Polar-MMV Screening Library” (2021).
For some of these results: Measured potencies and affinities stand elsewhere.

Assays:
Design in all cases: scale not given: direction of the effect not stated beside the values
[1] = target: Protein translocase subunit SecA (Escherichia coli (strain K12)) (UniProt P10408); assay: Assay to Identify E. coli SecA ATPase Inhibitors; type: functional; conditions: 30 µM
[2] = target: T1, Ubiquitin-activating enzyme e1, putative (Leishmania donovani (strain BPK282A1)) (UniProt E9BSI1); assay: Leishmania donovani Ubiquitin Activating Enzyme (LdE1); type: functional; conditions: 30 µM
T1 sequence (whole entry): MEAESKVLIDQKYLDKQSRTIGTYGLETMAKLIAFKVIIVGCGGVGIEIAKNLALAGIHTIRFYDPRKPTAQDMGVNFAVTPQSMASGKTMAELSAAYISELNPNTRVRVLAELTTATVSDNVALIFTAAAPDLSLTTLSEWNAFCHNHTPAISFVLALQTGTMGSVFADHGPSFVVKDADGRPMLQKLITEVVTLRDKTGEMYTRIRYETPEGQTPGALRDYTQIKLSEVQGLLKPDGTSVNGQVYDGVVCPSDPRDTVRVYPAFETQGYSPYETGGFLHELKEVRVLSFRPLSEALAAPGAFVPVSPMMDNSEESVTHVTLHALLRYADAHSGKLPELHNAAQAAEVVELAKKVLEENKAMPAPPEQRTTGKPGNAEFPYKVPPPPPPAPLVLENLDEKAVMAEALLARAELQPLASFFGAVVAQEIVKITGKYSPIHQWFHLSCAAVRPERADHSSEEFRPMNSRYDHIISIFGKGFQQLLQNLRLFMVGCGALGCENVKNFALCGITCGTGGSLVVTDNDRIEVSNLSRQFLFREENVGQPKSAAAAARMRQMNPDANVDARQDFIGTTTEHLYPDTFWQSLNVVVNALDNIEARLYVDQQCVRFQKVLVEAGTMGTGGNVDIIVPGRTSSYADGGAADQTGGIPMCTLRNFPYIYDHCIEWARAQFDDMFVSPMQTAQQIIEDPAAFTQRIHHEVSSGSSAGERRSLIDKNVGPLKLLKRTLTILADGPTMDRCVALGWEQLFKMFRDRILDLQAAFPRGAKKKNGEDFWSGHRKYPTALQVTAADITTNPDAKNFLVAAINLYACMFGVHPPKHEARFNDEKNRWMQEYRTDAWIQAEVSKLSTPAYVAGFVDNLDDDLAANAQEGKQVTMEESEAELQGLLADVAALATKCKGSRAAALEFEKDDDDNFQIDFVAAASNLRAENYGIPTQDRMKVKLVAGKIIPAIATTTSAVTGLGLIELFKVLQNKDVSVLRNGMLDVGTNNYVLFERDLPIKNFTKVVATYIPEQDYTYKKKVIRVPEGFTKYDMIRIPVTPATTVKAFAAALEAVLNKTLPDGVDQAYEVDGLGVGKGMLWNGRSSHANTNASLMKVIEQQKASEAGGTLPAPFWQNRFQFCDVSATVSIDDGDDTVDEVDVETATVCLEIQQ

[3] = target: AMP-activated protein kinase, AMPK (Homo sapiens) (UniProt P54646+O43741+P54619+Q9UGJ0+Q9Y478+Q13131+Q9UGI9); assay: AMP-dependent Kinase enzyme assay. An in vitro enzyme assay that detects ADP turnover that is directly proportional to AMPK activity. This uses naive AMPK that is activated during the assay with MK-8722; type: functional; conditions: 30 µM
[4] = target: Sialic acid-binding Ig-like lectin 9 (Homo sapiens) (UniProt Q9Y336); assay: Hs-Siglec9 ALPHAscreen SOP 20170721; conditions: 10 µM
[5] = tested on: Trypanosoma cruzi; assay: Trypanosoma cruzi phosphomannomutase and mannose-1-phosphate guanylyltransferase assay; type: functional; conditions: 10 µM
[6] = target: T2, Arginase-2, mitochondrial (Homo sapiens) (UniProt P78540); assay: in vitro enzyme assay to detect the production of urea directly proportional to the activity of Arginase II; type: functional; conditions: 33.3 µM; also: in the data most compounds retested in dose-response had high values
T2 sequence (whole entry): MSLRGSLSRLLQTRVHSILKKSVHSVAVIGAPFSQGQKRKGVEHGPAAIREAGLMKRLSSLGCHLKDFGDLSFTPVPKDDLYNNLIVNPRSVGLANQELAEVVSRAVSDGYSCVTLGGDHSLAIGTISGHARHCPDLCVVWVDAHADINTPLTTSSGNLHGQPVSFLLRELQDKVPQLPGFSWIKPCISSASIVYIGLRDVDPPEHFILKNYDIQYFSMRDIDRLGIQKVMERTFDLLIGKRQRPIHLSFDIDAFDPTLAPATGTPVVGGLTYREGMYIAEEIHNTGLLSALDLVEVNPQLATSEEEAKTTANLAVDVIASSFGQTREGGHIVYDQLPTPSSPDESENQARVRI

[7] = target: T3, Proteasome subunit beta (Trypanosoma cruzi) (UniProt O96673); assay: Trypanosoma cruzi proteasome chymotrypsin-like activity (TcProtChymo) assay.; also: in the data most compounds retested in dose-response had high values; type: functional; conditions: 9.37 µM
T3 sequence (whole entry): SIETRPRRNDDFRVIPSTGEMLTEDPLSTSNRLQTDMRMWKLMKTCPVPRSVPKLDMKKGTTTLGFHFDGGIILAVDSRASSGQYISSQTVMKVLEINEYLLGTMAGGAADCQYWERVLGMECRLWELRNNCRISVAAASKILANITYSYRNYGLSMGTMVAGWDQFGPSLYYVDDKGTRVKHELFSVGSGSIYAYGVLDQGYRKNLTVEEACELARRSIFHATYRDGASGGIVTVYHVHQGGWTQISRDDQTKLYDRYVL

[8] = organism: Homo sapiens; assay: To identify inhibition of the IFN signalling (Jak-Stat) pathway via expression of an eGFP reporter gene under the control of an IFN-stimulated response element (ISRE) containing MxA promoter.; type: functional; conditions: 30 µM
[9] = target: T4, Tyrosyl-tRNA synthetase, putative (Trypanosoma cruzi (strain CL Brener)) (UniProt Q4DSP6); assay: Trypanosoma cruzi tyrosyl tRNA synthetase (TcYRS) _High Tyrosine SOP; type: functional; conditions: 30 µM; also: in the data most compounds retested in dose-response had high values
T4 sequence (whole entry): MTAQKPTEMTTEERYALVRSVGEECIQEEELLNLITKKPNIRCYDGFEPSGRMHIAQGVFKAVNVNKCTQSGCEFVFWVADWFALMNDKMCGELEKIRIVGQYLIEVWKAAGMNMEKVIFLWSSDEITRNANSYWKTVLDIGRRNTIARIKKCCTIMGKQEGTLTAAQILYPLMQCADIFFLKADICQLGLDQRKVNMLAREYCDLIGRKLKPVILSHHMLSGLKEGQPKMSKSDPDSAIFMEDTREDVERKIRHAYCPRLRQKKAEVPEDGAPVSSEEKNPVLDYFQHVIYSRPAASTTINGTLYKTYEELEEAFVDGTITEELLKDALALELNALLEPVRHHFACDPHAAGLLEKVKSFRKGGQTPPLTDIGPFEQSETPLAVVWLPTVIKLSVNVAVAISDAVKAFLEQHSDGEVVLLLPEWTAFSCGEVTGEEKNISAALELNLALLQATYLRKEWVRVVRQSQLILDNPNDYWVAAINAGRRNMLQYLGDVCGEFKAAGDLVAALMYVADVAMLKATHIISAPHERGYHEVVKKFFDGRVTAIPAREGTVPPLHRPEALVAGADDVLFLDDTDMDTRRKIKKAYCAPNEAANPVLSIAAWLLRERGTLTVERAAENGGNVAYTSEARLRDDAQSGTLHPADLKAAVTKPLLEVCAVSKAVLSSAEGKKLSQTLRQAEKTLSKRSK

[10] = target: T4, Tyrosyl-tRNA synthetase, putative (Trypanosoma cruzi (strain CL Brener)); assay: Trypanosoma cruzi tyrosyl tRNA synthetase (TcYRS) SOP; type: functional; conditions: 30 µM
[11] = target: Chromo domain-containing protein 1 (Saccharomyces cerevisiae (strain ATCC 204508 / S288c) (Baker's yeast)) (UniProt P32657); assay: ScCHD-1 Enzyme Inhibition Assay; type: functional; conditions: 30 µM; also: in the data most compounds retested in dose-response had high values
Chain of Chromo domain-containing protein 1 (Saccharomyces cerevisiae (strain ATCC 204508 / S288c) (Baker's yeast)) (P32657 whole entry, the tested form may be a part): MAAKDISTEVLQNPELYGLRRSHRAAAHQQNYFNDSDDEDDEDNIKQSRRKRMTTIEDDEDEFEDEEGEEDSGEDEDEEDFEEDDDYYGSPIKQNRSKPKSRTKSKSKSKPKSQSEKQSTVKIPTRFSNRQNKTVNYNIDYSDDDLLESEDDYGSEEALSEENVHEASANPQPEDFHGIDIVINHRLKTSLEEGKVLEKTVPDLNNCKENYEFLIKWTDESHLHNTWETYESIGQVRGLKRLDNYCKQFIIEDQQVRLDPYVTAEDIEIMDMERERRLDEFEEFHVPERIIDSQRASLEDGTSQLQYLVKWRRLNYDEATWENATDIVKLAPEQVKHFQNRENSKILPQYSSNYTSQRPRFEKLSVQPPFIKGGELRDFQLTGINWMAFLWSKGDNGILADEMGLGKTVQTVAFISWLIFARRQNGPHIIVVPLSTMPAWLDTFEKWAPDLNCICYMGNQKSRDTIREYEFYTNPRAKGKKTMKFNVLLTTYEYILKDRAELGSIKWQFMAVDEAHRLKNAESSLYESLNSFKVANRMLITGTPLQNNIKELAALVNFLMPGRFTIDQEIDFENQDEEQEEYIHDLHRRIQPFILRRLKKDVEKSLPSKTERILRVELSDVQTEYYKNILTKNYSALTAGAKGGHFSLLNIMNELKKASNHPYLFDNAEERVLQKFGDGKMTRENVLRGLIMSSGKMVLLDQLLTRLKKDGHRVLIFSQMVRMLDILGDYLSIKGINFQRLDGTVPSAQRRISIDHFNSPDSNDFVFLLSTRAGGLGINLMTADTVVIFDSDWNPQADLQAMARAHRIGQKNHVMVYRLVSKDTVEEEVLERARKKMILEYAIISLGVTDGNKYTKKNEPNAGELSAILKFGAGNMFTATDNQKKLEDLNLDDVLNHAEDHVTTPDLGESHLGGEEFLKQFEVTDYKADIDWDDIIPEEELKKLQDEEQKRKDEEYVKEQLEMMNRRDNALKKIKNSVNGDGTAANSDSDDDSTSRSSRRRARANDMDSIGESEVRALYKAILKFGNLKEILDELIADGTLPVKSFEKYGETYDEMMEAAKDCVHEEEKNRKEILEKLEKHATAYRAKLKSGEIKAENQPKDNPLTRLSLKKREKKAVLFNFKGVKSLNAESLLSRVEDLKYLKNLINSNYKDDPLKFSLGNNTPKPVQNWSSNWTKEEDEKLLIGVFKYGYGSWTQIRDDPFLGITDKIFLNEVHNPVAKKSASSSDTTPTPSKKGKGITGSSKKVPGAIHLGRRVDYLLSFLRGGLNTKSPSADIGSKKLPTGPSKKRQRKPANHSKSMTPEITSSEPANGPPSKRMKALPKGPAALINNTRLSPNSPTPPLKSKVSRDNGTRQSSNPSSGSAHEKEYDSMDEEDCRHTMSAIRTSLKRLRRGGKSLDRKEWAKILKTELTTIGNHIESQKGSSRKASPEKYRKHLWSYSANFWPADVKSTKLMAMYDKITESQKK

Chain of Protein translocase subunit SecA (Escherichia coli (strain K12)) (P10408 whole entry): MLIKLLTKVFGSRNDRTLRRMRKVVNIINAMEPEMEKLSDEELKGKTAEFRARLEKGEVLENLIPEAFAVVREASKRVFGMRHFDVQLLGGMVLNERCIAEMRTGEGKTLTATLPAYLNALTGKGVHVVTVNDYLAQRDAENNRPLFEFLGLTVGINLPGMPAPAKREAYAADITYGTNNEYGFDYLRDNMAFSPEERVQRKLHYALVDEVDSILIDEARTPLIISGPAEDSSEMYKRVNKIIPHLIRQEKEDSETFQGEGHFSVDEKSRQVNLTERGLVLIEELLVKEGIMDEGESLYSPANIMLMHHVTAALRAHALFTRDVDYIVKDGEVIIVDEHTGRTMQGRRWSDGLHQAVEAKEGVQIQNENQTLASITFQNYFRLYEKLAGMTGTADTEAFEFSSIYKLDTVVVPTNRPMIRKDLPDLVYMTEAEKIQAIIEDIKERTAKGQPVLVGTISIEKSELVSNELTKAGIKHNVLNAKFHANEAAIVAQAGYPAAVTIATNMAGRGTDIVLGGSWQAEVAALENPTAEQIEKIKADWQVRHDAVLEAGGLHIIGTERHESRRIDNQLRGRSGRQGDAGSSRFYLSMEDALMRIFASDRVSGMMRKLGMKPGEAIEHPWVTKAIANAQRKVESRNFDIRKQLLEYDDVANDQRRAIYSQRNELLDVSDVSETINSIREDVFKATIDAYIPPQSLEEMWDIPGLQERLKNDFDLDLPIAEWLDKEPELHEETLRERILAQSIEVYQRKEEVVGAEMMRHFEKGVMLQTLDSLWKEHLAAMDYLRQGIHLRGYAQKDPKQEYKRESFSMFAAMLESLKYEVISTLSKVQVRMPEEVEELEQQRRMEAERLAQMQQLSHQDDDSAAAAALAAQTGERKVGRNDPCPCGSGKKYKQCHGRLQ
Chain of Sialic acid-binding Ig-like lectin 9 (Homo sapiens) (Q9Y336 whole entry): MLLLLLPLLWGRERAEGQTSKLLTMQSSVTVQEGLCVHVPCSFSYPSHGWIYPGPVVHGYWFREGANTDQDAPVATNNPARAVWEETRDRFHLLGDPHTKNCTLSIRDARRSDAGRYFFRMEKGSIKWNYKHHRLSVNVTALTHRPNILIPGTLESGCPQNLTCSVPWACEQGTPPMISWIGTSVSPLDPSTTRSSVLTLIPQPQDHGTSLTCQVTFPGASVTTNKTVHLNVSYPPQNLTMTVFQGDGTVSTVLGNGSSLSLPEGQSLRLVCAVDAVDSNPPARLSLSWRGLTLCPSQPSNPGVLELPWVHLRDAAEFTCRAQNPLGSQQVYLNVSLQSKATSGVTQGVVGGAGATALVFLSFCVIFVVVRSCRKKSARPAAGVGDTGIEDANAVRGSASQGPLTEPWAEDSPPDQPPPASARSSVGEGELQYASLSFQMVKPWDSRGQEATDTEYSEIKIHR

SMILES | Percent Effect [1] | Percent Effect [2] | Percent Effect [3] | Percent Effect [4] | Percent Effect [5] | Percent Effect [6] | Percent Effect [7] | Percent Effect [8] | Percent Effect [9] | Percent Effect [10] | Percent Effect [11]
O=C(NCC1CC1)[C@H]1C[C@@H]2CCN(Cc3nccs3)C[C@@H]2O1 | -2.59% | 8.11% | 5.76% | -2.2% | 4.4% | -2.23% | 20.7% | 17.8% | 8.65% | 15.4% | 2.01%
COCC(=O)N(C)Cc1cccc(Cl)c1 | -4% | 10.5% | -1.75% | -3.18% | 4.19% | 0% | 2.78% | 4.21% | 1.06% | 13% | -4.61%
Cn1ccc(C(=O)N2CCCC(n3cncn3)C2)cc1=O (stereo unspecified) | -7.5% | 10.4% | -3.42% | 0.542% | 5.97% | -6.11% | 11.9% | -3.24% | 3.81% | 9.41% | -18.8%
CN(C)S(=O)(=O)N1C[C@H](Oc2cccnc2)[C@H]2OCCC[C@H]21 | -5.31% | 5.2% | 74% | -1.91% | -0.69% | -4.52% | 3.65% | 10.9% | 0% | -1.28% | -8.75%
CC(=O)N1CCn2cc(CNC(=O)c3cccn3C)nc2C1 | -2.25% | 13.3% | 8.17% | -3.72% | -5.32% | 0.233% | 2.2% | 5.97% | 3.19% | 14.1% | -2.9%
COCCO[C@@H]1CCN(Cc2csc(C)n2)[C@H]1Cc1ccccc1 | -2.84% | -5.41% | -0.151% | -7.92% | -3.03% | -1.24% | -1.29% | 8.8% | 1.07% | -1.24% | -1.36%
CC(CNC(=O)c1ccc(Cl)cc1I)N1CCCC1 (stereo unspecified) | -0.489% | -2.7% | -6.38% | -1.77% | 7.53% | -2.38% | 27.4% | -7.67% | 6.88% | 12.2% | 51.2%
Cc1ccc(C(=O)N2CCCC2c2nnc3n2CCCCC3)o1 (stereo unspecified) | 0.332% | -1.39% | 7.46% | -3.27% | -2.23% | -11.9% | 6.84% | -2.88% | 2.1% | -5.13% | -1.81%
CC(=O)Nc1nc(CN2CCn3c(nnc3C3CC3)C2)cs1 | -1.36% | 5.41% | 0.348% | 6.61% | 5.11% | -9.06% | -3.59% | 2.7% | 0.99% | 11% | -3.08%
c1ncn(CC2CCCCN2Cc2noc(C3CC3)n2)n1 (stereo unspecified) | -0.132% | 15.8% | 0.834% | 1.81% | -1.69% | -1.92% | 16.4% | 6.6% | 3.43% | 21.9% | -12.9%
COC(=O)c1ccc(C2CC(=O)Oc3cc(C)[nH]c(=O)c32)cc1 (stereo unspecified) | -1.55% | 6.67% | -1.14% | 0.386% | 4.71% | -2.99% | 7.58% | -1.51% | 6.35% | 5.13% | -3.36%
